In PubChem BioAssay (NCI):
The panel holds about 79,000 compounds, 15% with a hit somewhere; the sample as a whole holds those more often. Active and inactive are the calls of the source. Cut-off read from the data, not from the text of the source: active = growth inhibition above about 70%; inactive = the rest. Where a SMILES comes first, the peptide text is derived from it. [ ]: non-standard residue; d: D form. The star is where a group is joined. ξ: configuration not given here. Tos = Cc1ccc(S(=O)(=O)*)cc1; ξY = NC(Cc1ccc(O)cc1)C(=O)O

What was measured:
[1] = NCI Yeast Anticancer Drug Screen. Data for the rad50 strain (AID 155);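 note: 0% = growth of vehicle-only cultures of the same strain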; conditions: S. cerevisiae rad50 strain growth inhibition; at 50.0 µM; active compounds read high
Outline: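 Growth of the mutant yeast was measured after compound exposure and referenced to vehicle-treated cultures.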

[2] = NCI Yeast Anticancer Drug Screen. Data for the mec2-1 strain (AID 157); conditions: S. cerevisiae mec2-1 strain, at 50.0 µM, active compounds read high
Outline: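 Mutant yeast (mec2-1) grown with compound; growth inhibition relative to vehicle control reported.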

[3] = NCI Yeast Anticancer Drug Screen. Data for the sgs1 mgt1 strain (AID 161);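 note: 0% = growth of cultures given vehicle only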; conditions: S. cerevisiae sgs1 mgt1 strain, at 50.0 µM, active compounds read high
Outline: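 Yeast cells carrying a defined DNA-repair defect were exposed to test compounds. Growth inhibition was measured relative to vehicle-treated controls.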

[4] = NCI Yeast Anticancer Drug Screen. Data for the cln2 rad14 strain (AID 165);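 note: 0% = growth equal to vehicle treated cultures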; conditions: S. cerevisiae cln2 rad14 strain, at 50.0 µM, active compounds read high
Outline: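 Readout is yeast growth inhibition versus vehicle-treated controls, using a strain with cln2 and rad14 alterations exposed to compound.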

[5] = NCI Yeast Anticancer Drug Screen. Data for the bub3 strain (AID 167); conditions: S. cerevisiae bub3 mutant strain, at 50.0 µM, active compounds read high
Outline: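 Whole-cell yeast assay. The mutant strain was incubated with compounds, and growth inhibition was determined by comparison with vehicle-treated cells.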

[6] = NCI Yeast Anticancer Drug Screen. Data for the mlh1 rad18 strain (AID 175); conditions: S. cerevisiae mlh1 rad18 strain growth inhibition; at 50.0 µM; active compounds read high
Outline: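 Genetically defined yeast (DNA repair-deficient) exposed to compounds; growth inhibition determined relative to vehicle.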

Measured: growth inhibition

CCNC(=O)OCCN(C)CCOC(=O)NCC
inactive: [1] -10% | [2] 9.55% | [3] -4.15% | [4] -20% | [5] -7.7% | [6] -0.7%

COC(=O)CCCCl
inactive: [1] -51% | [2] -56.4% | [3] -38% | [4] 8.25% | [5] -21% | [6] -15.6%

Clc1ccc(CSc2cnnc(Cl)c2SCc2ccc(Cl)cc2)cc1
inactive: [1] 8.1% | [2] -4.5% | [3] 8.2% | [4] 22.8% | [5] -2.15% | [6] 3.05%

COc1cc2ccc3c4cc5c(cc4cnc3c2cc1OC)OCO5
inactive: [1] -0.65% | [2] -3.45% | [3] -15.7% | [4] -25.9% | [5] -1.1% | [6] -16.7%

c1ccc2cc3c(cc2c1)oc1cc2ccccc2cc13
inactive: [1] -14.1% | [2] -9.05% | [3] -4.8% | [4] -6.1% | [5] -5.7% | [6] -10%

C[n+]1ccc(CCC(=O)Nc2ccccc2)cc1
inactive: [1] 3.65% | [2] 24.3% | [3] -4.35% | [4] 0.3% | [5] 25.6% | [6] 3%

NNC(=O)CCCO
inactive: [1] -33.9% | [2] -24% | [3] -7.5% | [4] -8% | [5] 0.4% | [6] 8.25%

Cc1ccsc1C(=O)C(CC(=O)c1cccs1)c1ccsc1 (stereo unspecified)
inactive: [1] -5.45% | [2] -8.45% | [3] -0.9% | [4] 17.3% | [5] 25.4% | [6] 16.4%

CCOC(=O)C(Cc1ccccc1)Nc1c(Cl)c(=O)oc2ccc(C)cc12 (stereo unspecified)
inactive: [1] 18.6% | [2] -3.2% | [3] 32.7% | [4] 26.9% | [5] -16.4% | [6] 19.6%

COc1ccc(CC[N+]2=Cc3cc(OC)c(OC)cc3CC2)cc1OC
inactive: [1] -0.9% | [2] -2.8% | [3] 12.6% | [4] 13.3% | [5] 2.7% | [6] 15.5%

O=[N+]([O-])c1cccnc1Sc1ccccc1C1=NCCCN1
inactive: [1] -5.55% | [2] -12.3% | [3] -3.45% | [4] 19.9% | [5] -4.2% | [6] -4.1%

CC(N)/C(N)=N/O (stereo unspecified)
inactive: [1] 11.2% | [2] 4.9% | [3] -0.95% | [4] -2.45% | [5] 18.4% | [6] 15%

CN(CC1CCCCC1=O)CC1CCCCC1=O (stereo unspecified)
inactive: [1] 8.65% | [2] 10.2% | [3] -11.1% | [4] -8.8% | [5] 19% | [6] -3.55%

CC1(C)C(=NNc2ccccc2)C(C)(C)C1=NNc1ccccc1
inactive: [1] 14.8% | [2] 63% | [3] 15.5% | [6] 33%
active: [4] 79.9% | [5] 96.2%

CCOC(=O)CCc1ccco1
inactive: [1] 3.15% | [2] -5.7% | [3] -4.45% | [4] 4.15% | [5] 9.1% | [6] 15.2%

O=C(O)C1CCCCN1C(=O)c1ccccc1 (stereo unspecified)
inactive: [1] -26.6% | [2] -8.4% | [3] -12.2% | [4] -0.05% | [5] -21.2% | [6] -15.5%

Cc1csc(NNC(=O)Nc2ccccc2)n1
inactive: [1] 36.7% | [2] 14.2% | [3] -35.5% | [4] 18.4% | [5] -8.65% | [6] 7.5%

C[N+](C)(C)c1cc2c(nn1)Nc1ccccc1S2
inactive: [1] 17.4% | [2] 3.8% | [3] -2.75% | [4] 14.7% | [5] -17.8% | [6] 8.35%

Cc1c[n+]([O-])n(-c2ccccc2)n1
inactive: [1] 4.65% | [2] -4.9% | [3] 0.7% | [4] -38.7% | [5] 11.6% | [6] -4.8%

COC(=O)CCc1c[nH]c2ccc(N)cc12
inactive: [1] -12.8% | [2] -31.2% | [3] -14.8% | [4] 18.2% | [5] -14.5% | [6] -13.7%

CC1c2ncnc(N)c2CN1C(=O)c1ccccc1 (stereo unspecified)
inactive: [1] 4.55% | [2] -6.85% | [3] -3.15% | [4] -20.2% | [5] 6.75% | [6] -4.55%

N=C1N=Nc2nc(C(C(=O)c3cccc4ccccc34)c3nc4n(c3O)C(=N)N=N4)c(O)n21 (stereo unspecified)
inactive: [1] 19.5% | [2] 1.35% | [3] 14.2% | [4] 22.1% | [5] 0.9% | [6] 26.2%

CCc1cccc(C(C)C)c1NC(=O)/C(=N\NC(N)=O)C(C(=O)OC)c1cnc2ccccc2n1 (stereo unspecified)
inactive: [1] 19.8% | [2] 29.8% | [3] 1.15% | [4] 11.1% | [5] 26.1% | [6] 21.4%

CN=C(Nc1cccc(C(F)(F)F)c1)SCc1ccc(N=C=S)cc1
inactive: [1] 9.7% | [2] 28.3% | [3] 60% | [4] 10.2% | [5] 38.8% | [6] 38.5%

CC1=C(C#N)C(=O)OC1(C)C1CCCC(=O)C1 (stereo unspecified)
inactive: [1] -24.8% | [2] -1.45% | [3] -11.3% | [4] -2.7% | [5] 1.95% | [6] -3.75%

O=Cc1ccc2ccocc1-2
inactive: [1] 9.15% | [2] 14.8% | [3] -27.6% | [4] -11.8% | [5] -20.7% | [6] -41.2%

COc1ccc2ccc3c(CCN(C)C#N)cc4c(c3c2c1OC(C)=O)OCO4
inactive: [1] 11.7% | [2] -2.15% | [3] -8.9% | [4] 6.6% | [5] -0.95% | [6] 0.15%

O=c1[nH]c(=S)c2cncnc2n1C1OC(CO)C(O)C1O (stereo unspecified)
inactive: [1] 15.8% | [2] 11.8% | [3] -6.6% | [4] 10.2% | [5] -28.3% | [6] -26.4%

COc1ccc2c(c1)CC/C(=C\c1ccccn1)C2=O
inactive: [1] 41.5% | [2] 33.5% | [3] 16.8% | [4] 24.4% | [5] 19.5% | [6] 14.4%

N#Cc1c(-c2ccccc2)cc(-c2ccc(Cl)cc2)[nH]c1=S
inactive: [1] 5.3% | [2] 8.2% | [3] -19.1% | [4] 20.5% | [5] 42.2% | [6] 4.65%

C/C(=N/Nc1ccc([N+](=O)[O-])cc1[N+](=O)[O-])C1CC2CCC1C2 (stereo unspecified)
inactive: [1] -17.4% | [2] 2.05% | [3] 2.1% | [4] -4.3% | [5] 3% | [6] -16.6%

S=c1[nH][nH]c(=S)c2[nH]cnc12
inactive: [1] 1.6% | [2] -3.1% | [3] -5.55% | [4] -18.4% | [5] 2.2% | [6] -0.4%

CC1C(O)CC2(C(C)C)CC12 (stereo unspecified)
inactive: [1] 4.85% | [2] -0.25% | [3] -8.7% | [4] 12.3% | [5] -18.1% | [6] -10.4%

CC(=O)OC1C(=C(Br)Br)C(COC(=O)c2ccccc2)OC1n1cnc2c(NC(=O)c3ccccc3)ncnc21 (stereo unspecified)
inactive: [1] 8.3% | [2] 8.8% | [3] 10.4% | [4] 0.1% | [5] 16.9% | [6] 25.9%

C=CCOc1ccc(C2C(C(=O)OCC)C(=O)CC(C)(O)C2C(=O)OCC)cc1OC (stereo unspecified)
inactive: [1] -6.25% | [2] -11.3% | [3] -7.15% | [4] -24% | [5] 1.35% | [6] -7.45%

CCCCC(NC(=O)c1cnc2ccccc2n1)C(=O)O (stereo unspecified)
inactive: [1] 22.2% | [2] 14% | [3] 15.3% | [4] 4.6% | [5] 22.3% | [6] 31.6%

Cc1ccc([N+](=O)[O-])c2c(NCCNC(=O)Cn3ccnc3[N+](=O)[O-])ccnc12
inactive: [1] 15.8% | [2] 4.3% | [3] 8.25% | [4] -0.7% | [5] 16.4% | [6] 12.3%

Cn1c(=O)c2c(n(C)c1=O)[n+]([O-])c([N+]1([O-])CCOCC1)n2C
inactive: [1] -3.85% | [2] -6.3% | [3] -0.6% | [4] -24.9% | [5] -4.15% | [6] 3.2%

O=C(Cl)/C=C/c1ccccc1
inactive: [1] 37.1% | [2] 15.5% | [3] 27.9% | [4] -29.1% | [5] 23.9% | [6] 34.9%

COC(=O)C(Cc1ccc(O)cc1)NC(=O)CNS(=O)(=O)c1ccc(C)cc1 (stereo not drawn) (Tos-Gly-[ξY]-OMe)
inactive: [1] 35.8% | [2] -4.1% | [3] 19.9% | [4] 10.9% | [5] -1.2% | [6] 8.4%

c1ccc2c(c1)SCCCSCCSCCCS2
inactive: [1] -15.2% | [2] -0.65% | [3] 8.1% | [4] 5.05% | [5] 20.6% | [6] 2.6%
